# High-throughput results as filed in PubChem BioAssay.
# HepG2 viability – kills HepG2 cells in TGF-b inhibitor counter-screen; HepG2 CAGA-GFP viability, ATP luminescence, 18 h; Potency, µM (highest dose often 46.1 µM), hits mostly cytotoxic; 410,000 compounds, 0.76% hits; AID 588856
#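 HepG2 CAGA-GFP cells (1000/well, DMEM with 1% FBS) received compound, then TGF-beta at 500 pg/mL final, and were incubated 18 hours at 37 degrees C. Viability was read by CellTiter-Glo luminescence. Media-only wells were set as complete cell-killing and DMSO as no toxicity.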
# DT40 TDP1 CPT – growth inhibition of DT40 Tdp1-/-;hTDP1 cells with camptothecin (screen for TDP1 inhibitors); chicken DT40 Tdp1-/-;hTDP1 cells + 20 nM CPT, ATP luminescence, 48 h; Potency, µM (top dose mostly 46.2 µM), actives largely listed as inhibitors; 420,000 compounds, 12% hits; also: nearly all actives have a fitted effect of over 55% in size
#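 Chicken DT40 Tdp1-/- cells complemented with human TDP1, 400 cells/well, exposed to compounds plus 20 nM camptothecin for at least 48 h at 37 C; viability read as ATP content by CellTiter-Glo luminescence.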
# IL1B secr inh – blocks inflammasome-driven IL-1 beta release. 360,000 compounds, 4.7% hits. activity change, % at 57.5 µM. AID 743279. THP-1 LPS/ATP IL-1B secretion, AlphaLISA, 16 h; stronger effect = lower value; in the data active = activity change below about -50%; inconclusive = mostly about -30% to -49%
#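 Secreted IL-1B measured by AlphaLISA bead assay after 16 h compound exposure of THP-1 cells; compounds (final up to 57.5 uM) added 1 h before LPS (250 ng/mL) and ATP (1.25 mM) stimulation; lower signal means less secretion.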
# TDP1 block – inhibitors of human tyrosyl-DNA phosphodiesterase TDP1; Q9NUW8; recombinant TDP1, AlphaScreen DNA substrate cleavage; Potency, µM (doses to about 130 µM), actives largely listed as inhibitors; 350,000 compounds, 0.28% hits; AID 485290; also: nearly all actives have a fitted effect of over 40% in size
# Target sequence (Q9NUW8 whole entry, looked up): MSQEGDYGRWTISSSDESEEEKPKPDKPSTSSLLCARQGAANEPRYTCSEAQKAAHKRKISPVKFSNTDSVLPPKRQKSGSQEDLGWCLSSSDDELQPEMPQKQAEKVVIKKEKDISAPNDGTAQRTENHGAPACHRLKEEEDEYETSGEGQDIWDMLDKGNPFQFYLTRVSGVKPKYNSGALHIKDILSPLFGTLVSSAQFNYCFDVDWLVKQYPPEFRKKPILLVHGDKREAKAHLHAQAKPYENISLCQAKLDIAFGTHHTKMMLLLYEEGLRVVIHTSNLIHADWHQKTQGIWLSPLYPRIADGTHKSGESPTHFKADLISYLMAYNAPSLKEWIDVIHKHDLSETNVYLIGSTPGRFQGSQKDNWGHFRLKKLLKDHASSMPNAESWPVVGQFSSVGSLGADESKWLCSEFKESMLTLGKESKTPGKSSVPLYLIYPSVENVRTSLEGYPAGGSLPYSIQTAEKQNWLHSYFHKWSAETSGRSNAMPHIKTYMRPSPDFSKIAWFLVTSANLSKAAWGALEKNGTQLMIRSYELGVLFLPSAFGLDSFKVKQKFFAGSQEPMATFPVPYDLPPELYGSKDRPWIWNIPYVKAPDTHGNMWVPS
#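 Tdp1 1 nM final; 15 min RT w/ cpd; substrate 15 nM, 5 min; beads 10 ug/ml, 10 min; AlphaScreen read. Neg ctrl: no enzyme.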
# TDP1 cell noCPT – qHTS for Inhibitors of human tyrosyl-DNA phosphodiesterase 1 (TDP1): qHTS in cells in absence of CPT. DT40 Tdp1-/- hTDP1 cells, no CPT, ATP luminescence, 48 h. Potency, µM (doses to about 46.2 µM), usual class: inhibitors. 420,000 compounds, 15% hits; also: nearly all actives have a fitted effect of over 55% in size
#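 Growth kinetics read by CellTiter-Glo luminescence after ≥48 hr at 37 °C. Cells: DT40 Tdp1-/- stably carrying human TDP1, 400 per well, compound exposure in the absence of CPT (DMSO vehicle).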
# TGFb inhibitor – inhibitors of TGF-b signaling | HepG2 CAGA-GFP TGF-b/SMAD3 reporter, GFP fluorescence, 18 h; TGF-beta stimulated, 500 pg/mL final | Potency, µM (highest dose often 46.1 µM), most hits filed as inhibitors | 410,000 compounds, 1.2% hits | AID 588855; also: nearly all actives have a fitted effect of over 65% in size
#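 HEPG2 CAGA-GFP reporter cells (1000/well, DMEM with 1% FBS) received compounds, then recombinant TGF-beta at 500 pg/mL final for 18 hours at 37 degrees C. Per-cell GFP summed per well was normalised to unstimulated and stimulated DMSO controls before curve fitting.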
# Numbers stand for hits; i = inactive; ? = inconclusive; nt = no result shown; [ ] = remark or other dose. Shown are actives, neighbours in structure and some others; about 19% of the full set was active somewhere. Unless noted, calls follow the shape of the dose curve; as a rule, active = well fitted curve in the direction sought with a large enough effect; inconclusive = small, poorly fitted or top-dose-only effect, or another doubt; inactive = no such curve, though single readings can be large; an effect the other way counts as inactive or inconclusive.
SMILES,HepG2 viability,DT40 TDP1 CPT,IL1B secr inh,TDP1 block,TDP1 cell noCPT,TGFb inhibitor
CCCN1CCN(CCCNC(=O)Cn2c(-c3cccs3)cc3cc(Cl)ccc32)CC1,i,?,nt,i,?,?
Cc1ccc(C(C)(C)C)cc1,nt,nt,nt,i,nt,nt
COc1ccc(S(=O)(=O)N2CCN(C(=O)c3c(C)nn(-c4ccccc4)c3Cl)CC2)cc1,i,?,i,i,23.1µM,i
C[C@@H](NC(=O)c1nc[nH]c1C(=O)NCc1ccc(CNC(=O)OC(C)(C)C)cc1)c1ccccc1,i,?,i,i,23µM,?
COc1ccc(N2CC(C(=O)Nc3nc4ccc(F)cc4s3)CC2=O)c(OC)c1 (centres undefined),i,?,i,i,?,i
CC1CCN(S(=O)(=O)c2ccc(NC(=O)C3CCCCC3C(=O)O)cc2)CC1 (centres undefined),i,?,i,nt,?,i
Cc1cc(C)c(NC(=O)Cn2c(=O)n(CCC(C)C)c(=O)c3cccnc32)c(C)c1,i,?,nt,i,?,i
Cc1ccccc1NC(=O)CSc1nc2ccc(NC(=O)c3ccco3)cc2s1,i,16.4µM,nt,i,20.6µM,i
CC(C)C[C@@H](CO)N1CCN(CCc2ccccc2)CCC1=O,i,?,i,nt,i,i
Cc1cccc(NC(=O)c2c(O)c3ccccc3[nH]c2=O)c1,i,i,i,nt,i,i
Cc1ccccc1C(=O)NCC(=O)OC(C(=O)Nc1cc(C(F)(F)F)ccc1Cl)c1ccccc1 (centres undefined),nt,nt,nt,i,nt,nt
CN1CCN(c2nc3ccccc3nc2C(C#N)S(=O)(=O)c2ccccc2)CC1 (centres undefined),i,i,?,i,i,7.9µM
Cc1nn(-c2nc(-c3ccc(F)cc3)cc(C(F)(F)F)n2)c(C)c1Cl,i,18µM,nt,i,18µM,i
C[C@H]1COc2cccc(N3CCN(Cc4ccccc4F)CC3)c2S(=O)(=O)N1,nt,i,i,nt,?,nt
Cc1cc(C(=O)N/N=C/c2cc(Br)ccc2OC(=O)c2ccccc2Cl)n[nH]1,i,5.8µM,i,i,4.6µM,i
Cc1cc(C)cc(-n2ccn(Cc3ccc(F)cc3)c(=O)c2=O)c1,i,i,nt,i,i,i
O=C(O)C1CCN(C(=O)CCN2C(=O)S/C(=C\c3ccccc3)C2=O)CC1,i,?,i,i,i,i
Cc1ccccc1NC(=O)Cn1c(=O)n(Cc2ccc3c(c2)OCO3)c(=O)c2oc3ccccc3c21,i,4.1µM,nt,i,8.2µM,i
CC(=O)N1CCC2(CC1)CCN(c1ccccc1)CC2,nt,i,nt,nt,i,nt
Cc1ccc(C2c3[nH]c4ccccc4c3C[C@H]3C(=O)N(c4ccccc4C(=O)NCCCN4CCOCC4)C(=O)N23)cc1 (some centres undefined),i,12µM,i,nt,?,?
CCOc1ccc(-c2nc(CNC(=O)NC3CCCCC3)c(C)o2)cc1,i,i,nt,i,i,i
Cc1ccnn1CCC(=O)N1CCCC(Nc2ccc(C(C)C)cc2)C1 (centres undefined),i,20.6µM,i,nt,16.4µM,i
O=C(Cn1nc2c(cc1=O)CCCC2)NCc1ccccc1Cl,i,i,nt,i,i,i
COc1ccc2c(c1)c1ncn(Cc3ccc(F)cc3)c(=O)c1n2C,i,i,i,nt,i,?
CC1=C(c2ccccc2)SC2=NCCN21,i,?,i,nt,i,i
SMILES,HepG2 viability,DT40 TDP1 CPT,IL1B secr inh,TDP1 block,TDP1 cell noCPT,TGFb inhibitor
Cc1nc2nncn2c(Nc2ccc(F)cc2)c1C,i,16.4µM,nt,i,9.2µM,?
O=C(Cc1ccccc1)NCC(=O)N/N=C/c1ccc([N+](=O)[O-])s1,15.8µM,23.1µM,?,i,14.6µM,?
CC(OC(=O)c1ccc(Cl)c([N+](=O)[O-])c1)C(=O)N1CCN(Cc2ccccc2)CC1 (centres undefined),i,?,-95.7,i,?,?
Cc1c2ccccc2nc2c(F)c(NC(C)C)c(F)c(F)c12,i,?,-53,i,?,i
O=C1CC[C@@H](O)CCN1CC[C@H](Sc1ccc(Br)cc1)c1ccccc1,i,23.1µM,i,i,10µM,?
CN(Cc1ccccc1)C(=O)c1ccc2c(c1)N(Cc1ccccc1F)C(=O)c1ccccc1S2(=O)=O,i,?,nt,i,9.2µM,i
NC(=O)C1CCCN(Cc2c(C(=O)N3CCc4ccccc4C3)nc3ccc(Cl)cn23)C1 (centres undefined),i,i,i,i,i,i
C(=NN1CCCCCC1)c1ccc2ccccc2n1,i,?,i,nt,16µM,i
Cc1cccc(NC(=O)c2c(C)oc3ncnc(N4CCCCC4)c23)c1C,i,?,nt,i,?,i
C[C@@H](C(=O)Nc1ccc(OC(F)F)c(Cl)c1)N1C(=O)C2CC=CCC2C1=O (some centres undefined),i,i,i,i,i,i
CCCCCn1c(NC(=O)c2ccco2)c(S(=O)(=O)c2ccc(C)cc2)c2nc3ccccc3nc21,i,21µM,i,i,18µM,?
CC(C)c1ccc(NCCC(=O)c2ccc(Br)cc2)cc1,i,i,i,i,i,i
O=C1c2cccc3c(N4CCOCC4)c([N+](=O)[O-])cc(c23)C(=O)N1c1cccc2ccccc12,i,11.6µM,i,i,18.4µM,i
Cc1nc(N)sc1-c1csc(Nc2cc(N(C)C)ccc2Cl)n1,i,7.3µM,i,nt,13µM,i
S=C(NCCc1c[nH]c2ccccc12)NC1CCCCC1,i,?,-52,i,?,i
Cc1ccccc1N1C(S)=C(C#N)C(=O)NC1c1cccs1 (centres undefined),i,?,i,i,?,i
CCCS(=O)(=O)c1nc(S(=O)(=O)c2ccc(Cl)cc2)c(N2CCC(O)CC2)s1,i,i,i,i,i,i
CCN(CC)C(=O)C1CCN(S(=O)(=O)c2c(C)noc2/C=C/c2cccc(OC)c2)CC1,i,?,nt,i,?,?
Cc1ccc(C(CC(=O)O)C2CCOC(C)(C)C2)cc1 (centres undefined),i,i,i,i,i,i
O=C(C1CCCN(S(=O)(=O)c2cnc[nH]2)C1)N1CCN(c2ccc(Cl)cc2)CC1 (centres undefined),i,13µM,i,i,18µM,i
